Data taken from PubChem BioAssay.
A number with no mark means an inactive call. Active and inactive are the calls of the source.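 The calls were made as follows: active = mean inhibition above 46.68%, the untreated control wells mean plus 3 SD; inactive = the rest.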

biological target: Nuclear receptor coactivator 1 (Homo sapiens) (UniProt Q15788); test: SRC1 coactivator transcriptional activity inhibitors, confirmation, cell-based, luminescence, quadruplicate (AID 588820); settings: HEK293 GAL4-SRC1 luciferase reporter, at 3.6 µM, stronger effect = higher value;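 also: 0% = DMSO wells and 100% = gossypol 36 µM treated wells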
Sequence (Q15788 whole entry, looked up, the tested form may be a part): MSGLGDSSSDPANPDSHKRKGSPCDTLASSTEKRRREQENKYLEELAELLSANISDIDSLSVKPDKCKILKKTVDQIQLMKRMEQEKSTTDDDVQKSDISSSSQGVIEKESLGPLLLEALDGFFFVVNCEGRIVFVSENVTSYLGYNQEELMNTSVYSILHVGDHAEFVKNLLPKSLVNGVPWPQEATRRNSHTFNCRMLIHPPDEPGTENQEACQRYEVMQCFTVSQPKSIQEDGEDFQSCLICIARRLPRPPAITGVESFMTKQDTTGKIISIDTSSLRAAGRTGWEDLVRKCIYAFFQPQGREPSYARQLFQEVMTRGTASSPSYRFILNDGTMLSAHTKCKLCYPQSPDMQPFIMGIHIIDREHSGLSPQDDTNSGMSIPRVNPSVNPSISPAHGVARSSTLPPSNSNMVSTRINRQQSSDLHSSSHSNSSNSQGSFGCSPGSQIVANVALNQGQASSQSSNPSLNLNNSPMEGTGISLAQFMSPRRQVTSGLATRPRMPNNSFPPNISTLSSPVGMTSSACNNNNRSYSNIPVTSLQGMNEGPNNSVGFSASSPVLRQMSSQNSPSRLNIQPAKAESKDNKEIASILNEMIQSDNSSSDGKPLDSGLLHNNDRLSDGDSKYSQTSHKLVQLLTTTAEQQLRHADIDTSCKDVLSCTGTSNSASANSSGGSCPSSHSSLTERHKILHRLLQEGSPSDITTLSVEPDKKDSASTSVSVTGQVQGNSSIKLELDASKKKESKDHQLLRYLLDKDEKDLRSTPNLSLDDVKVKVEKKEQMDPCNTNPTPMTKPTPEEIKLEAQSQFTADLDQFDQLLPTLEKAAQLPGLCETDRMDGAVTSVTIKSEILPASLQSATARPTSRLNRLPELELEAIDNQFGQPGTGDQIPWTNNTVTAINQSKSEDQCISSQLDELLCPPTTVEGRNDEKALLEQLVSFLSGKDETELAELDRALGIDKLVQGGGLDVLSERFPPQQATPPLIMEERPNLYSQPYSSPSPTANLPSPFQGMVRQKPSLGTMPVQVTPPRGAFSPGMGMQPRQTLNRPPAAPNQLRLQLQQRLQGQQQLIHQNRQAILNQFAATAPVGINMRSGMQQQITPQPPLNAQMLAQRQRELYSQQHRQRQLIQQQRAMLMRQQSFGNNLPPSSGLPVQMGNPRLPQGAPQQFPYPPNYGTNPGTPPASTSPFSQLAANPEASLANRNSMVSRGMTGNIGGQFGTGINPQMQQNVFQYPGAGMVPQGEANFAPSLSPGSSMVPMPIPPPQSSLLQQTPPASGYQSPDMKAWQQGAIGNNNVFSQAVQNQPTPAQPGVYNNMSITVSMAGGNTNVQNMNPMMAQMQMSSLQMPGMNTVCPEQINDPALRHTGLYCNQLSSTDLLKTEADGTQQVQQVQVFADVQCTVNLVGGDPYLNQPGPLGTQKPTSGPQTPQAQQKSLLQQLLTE

SMILES	inhibition
COC(=O)c1cc(Cl)cc(Cl)c1OS(=O)(=O)N(C)C	-212%
CC1Sc2ccc(Cl)cc2-c2nc(N)ncc21 (configuration not stated)	48.2% (active)
NC(=O)c1cc(Sc2ccccc2)nc2ccccc12	34.4%
NNC(=O)C(=O)Nc1ccc(O)cc1	-20.1%
Cc1ccc(CNc2ncnc3ccc(-c4ccoc4C)cc23)o1	62% (active)
O=C(CCl)N1N=C(c2ccco2)CC1c1cccs1 (configuration not stated)	15.3%
COc1ccc(-c2nsc3c(N4CCCCC4)ncnc23)cc1	1.39%
CCN1/C(=C/c2ccc3cc(C)cc(C)c3[n+]2CC)Sc2cc(C)ccc21	0.74%
O=C(NCc1ccc(Cl)cc1)c1csc(-c2cccnc2)n1	10.2%
CC(=O)Nc1ccc(SCC(=O)c2cc(C)n(-c3ccccc3)c2C)cc1	-4.5%
O=C(Nc1ccc([N+](=O)[O-])cc1)Nc1ccc(OC(F)F)c(Cl)c1	10.3%
NC(=O)C(C(=O)/C=C/c1ccc(Cl)cc1)=C1SCCS1	30.9%
Cc1cc(C(=O)NNc2ccc(F)cc2)no1	-4.64%
COc1cc(/C=C2\CC(C(C)(C)C)C/C(=C\c3cc(OC)c(OC)c(OC)c3)C2=O)cc(OC)c1OC (configuration not stated)	19.8%
Cc1ccc(S(=O)(=O)NC(CC(C)C)C(=O)NCC(c2ccco2)N2CCCCC2)cc1 (configuration not stated)	32.8%
O=[N+]([O-])c1cccc2c1ccc1ncccc12	36%
O=C(Nc1ccc(S(=O)(=O)N2CCCCC2)cc1)c1ccc(CN2CCOCC2)cc1	-6%
